According to PubChem BioAssay (EPA / NIEHS):
Where “and” joins values, the source holds several entries; their conditions need not be identical. Equal entries are not always repeated. Records with an inconclusive call do not appear. Some structures have more than one record in an assay (separate samples or runs), and their calls can disagree. Calls of active or inactive are those of the source. How the source made its calls, unless noted: active means hit-call score of the fitted dose curve at least 0.9, where 1 is the maximum; inconclusive means response in the unintended direction; inactive means score below 0.9.

Legend:
[1] = BSK_4H_Eotaxin3: BioMAP Diversity Plus: 4H Assay for Eotaxin 3 Biomarker Activity (AID 2283000; active means hit-call score of the fitted dose curve at least 0.9, where 1 is the maximum; inactive means score below 0.9;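 on outcome: CCL26 protein level quantified by ELISA in parallel with SRB cytotoxicity check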); settings: primary human endothelial cells (HUVEC); actives raise or lower the signal
Method in brief: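 Human umbilical vein endothelial cells (BSK_4H system) dosed with test chemical; Eotaxin-3 (CCL26) measured by ELISA 24 h after dosing. Bidirectional curve fitting relative to DMSO negative control as baseline.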

[2] = biological target: human Peroxisome Proliferator-activated Receptor delta (PPARd), PPARD (gene 5467) (UniProt Q03181); assay: ATG_PPARd_TRANS: Attagene TRANS-FACTORIAL HepG2 Assay for human Peroxisome Proliferator-activated Receptor delta (PPARd) (AID 2283002)
Sequence of human Peroxisome Proliferator-activated Receptor delta (PPARd), PPARD (gene 5467) (Q03181 whole entry, looked up, the tested form may be a part): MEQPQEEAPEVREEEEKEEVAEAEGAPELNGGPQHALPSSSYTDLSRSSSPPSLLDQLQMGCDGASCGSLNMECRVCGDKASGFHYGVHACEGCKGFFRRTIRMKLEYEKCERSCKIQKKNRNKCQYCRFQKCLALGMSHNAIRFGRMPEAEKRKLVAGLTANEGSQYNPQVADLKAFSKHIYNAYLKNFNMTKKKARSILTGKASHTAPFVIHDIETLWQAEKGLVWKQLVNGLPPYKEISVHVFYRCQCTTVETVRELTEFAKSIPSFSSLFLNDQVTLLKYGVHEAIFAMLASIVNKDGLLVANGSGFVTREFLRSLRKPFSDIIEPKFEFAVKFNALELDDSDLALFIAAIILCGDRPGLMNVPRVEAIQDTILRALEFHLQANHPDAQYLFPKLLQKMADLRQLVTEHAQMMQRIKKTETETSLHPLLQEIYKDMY
Method in brief: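 Fluorescence from capillary electrophoresis of labelled RT-PCR reporter fragments gives the signal; DMSO sets baseline. Cells: HepG2 transiently carrying GAL4-UAS reporter units plus chimeric nuclear receptor-Gal4 proteins, exposed to chemicals for 24 h.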

[3] = read-out: Intercellular Adhesion Molecule 1 (ICAM1), ICAM1 (gene 3383); assay: BSK_3C_ICAM1: BioMAP Diversity Plus: 3C Assay for Intercellular Adhesion Molecule 1 (ICAM1) Biomarker Activity (AID 2283003; active means hit-call score of the fitted dose curve at least 0.9, where 1 is the maximum; inactive means score below 0.9); settings: primary human endothelial cells (HUVEC); actives raise or lower the signal
Method in brief: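 Using DMSO as baseline, bidirectional curve fitting was applied to ICAM-1 ELISA signals from HUVEC in the 3C system, measured 24 h after compound addition.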

[4] = BSK_3C_Proliferation: Cell Proliferation Assessment in the BioMAP Diversity Plus: 3C Assay (AID 2283006; active means hit-call score of the fitted dose curve at least 0.9, where 1 is the maximum; inactive means score below 0.9;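 on AC50: potency may reflect either rise or fall in cell number versus DMSO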); settings: primary human endothelial cells (HUVEC)
Method in brief: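 Measured here: sulforhodamine B (0.1%) staining of TCA-fixed sub-confluent umbilical vein endothelial cultures 48 h post-dosing, absorbance 560 nm. DMSO served as negative control and baseline; both signal gain and loss were modelled.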

[5] = biological target: Peroxisome proliferator-activated receptor gamma (Homo sapiens) (UniProt P37231); assay: ATG_PPARg_TRANS: Attagene TRANS-FACTORIAL HepG2 Assay for human Peroxisome Proliferator-activated Receptor-gamma (PPARg) (AID 2283007)
Sequence of Peroxisome proliferator-activated receptor gamma (Homo sapiens) (P37231 whole entry, looked up, the tested form may be a part): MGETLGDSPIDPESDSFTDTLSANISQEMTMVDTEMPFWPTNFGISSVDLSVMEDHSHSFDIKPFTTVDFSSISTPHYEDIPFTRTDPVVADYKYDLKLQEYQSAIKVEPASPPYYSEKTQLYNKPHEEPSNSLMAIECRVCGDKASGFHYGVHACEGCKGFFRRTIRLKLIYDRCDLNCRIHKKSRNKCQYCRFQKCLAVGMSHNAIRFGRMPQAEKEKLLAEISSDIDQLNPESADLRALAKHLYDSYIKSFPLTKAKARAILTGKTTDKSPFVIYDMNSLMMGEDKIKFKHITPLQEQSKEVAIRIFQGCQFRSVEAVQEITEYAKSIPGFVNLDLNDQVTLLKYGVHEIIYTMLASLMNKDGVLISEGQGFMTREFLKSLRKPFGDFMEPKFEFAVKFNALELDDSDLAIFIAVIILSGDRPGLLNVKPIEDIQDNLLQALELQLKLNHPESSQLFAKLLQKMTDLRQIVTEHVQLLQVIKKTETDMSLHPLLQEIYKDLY
Method in brief: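 After 24 h of chemical exposure, transfected HepG2 cells carrying PPARγ-Gal4 chimera reporter constructs are lysed for RNA. Reporter transcripts are measured by RT-PCR and capillary electrophoresis with fluorescent labelling, and gain of signal is fitted versus DMSO.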

[6] = biological target: Nuclear receptor subfamily 1 group I member 2 (Homo sapiens) (UniProt O75469); assay: ATG_PXR_TRANS: Attagene TRANS-FACTORIAL HepG2 Assay for human Pregnane X Receptor (PXR) (AID 2283008)
Sequence of Nuclear receptor subfamily 1 group I member 2 (Homo sapiens) (O75469 whole entry, looked up, the tested form may be a part): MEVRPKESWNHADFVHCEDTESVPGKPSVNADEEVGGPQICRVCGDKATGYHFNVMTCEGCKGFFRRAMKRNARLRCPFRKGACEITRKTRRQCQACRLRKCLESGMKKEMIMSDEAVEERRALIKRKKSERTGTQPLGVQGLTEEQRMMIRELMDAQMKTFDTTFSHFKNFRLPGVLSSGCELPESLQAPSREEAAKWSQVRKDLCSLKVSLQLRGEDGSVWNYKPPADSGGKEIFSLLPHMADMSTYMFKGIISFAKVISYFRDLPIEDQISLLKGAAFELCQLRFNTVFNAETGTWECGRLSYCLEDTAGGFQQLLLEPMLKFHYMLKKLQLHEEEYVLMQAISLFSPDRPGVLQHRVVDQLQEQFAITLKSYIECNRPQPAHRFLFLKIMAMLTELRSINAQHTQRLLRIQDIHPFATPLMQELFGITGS
Method in brief: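 Transactivation by exogenous PXR–GAL4 fusion measured as reporter transcript induction after 24 h compound treatment of transfected human HepG2 cells. Read-out via RT-PCR and capillary electrophoresis of labelled fragments, fitted upward relative to DMSO.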

[7] = biological target: human Peroxisome Proliferator-activated Receptor alpha (PPARa), PPARA (gene 5465) (UniProt Q07869); assay: ATG_PPARa_TRANS: Attagene TRANS-FACTORIAL HepG2 Assay for human Peroxisome Proliferator-activated Receptor alpha (PPARa) (AID 2283001)
Sequence of human Peroxisome Proliferator-activated Receptor alpha (PPARa), PPARA (gene 5465) (Q07869 whole entry, looked up, the tested form may be a part): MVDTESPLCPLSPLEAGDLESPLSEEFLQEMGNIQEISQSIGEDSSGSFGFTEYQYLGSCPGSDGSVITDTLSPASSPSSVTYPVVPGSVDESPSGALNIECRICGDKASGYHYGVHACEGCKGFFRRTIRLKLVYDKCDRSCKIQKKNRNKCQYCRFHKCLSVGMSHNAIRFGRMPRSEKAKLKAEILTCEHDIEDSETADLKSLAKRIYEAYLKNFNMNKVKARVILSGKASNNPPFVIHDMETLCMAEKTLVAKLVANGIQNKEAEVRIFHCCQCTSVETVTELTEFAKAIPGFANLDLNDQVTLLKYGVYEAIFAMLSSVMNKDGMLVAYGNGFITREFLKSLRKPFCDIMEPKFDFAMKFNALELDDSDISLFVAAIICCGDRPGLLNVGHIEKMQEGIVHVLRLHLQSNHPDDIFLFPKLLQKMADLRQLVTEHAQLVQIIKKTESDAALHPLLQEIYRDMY
Method in brief: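 Transient HepG2 transfection, GAL4-UAS reporters, NR-Gal4 chimeras; 24 h compound exposure. Readout: reporter transcripts by RT-PCR, 6-FAM primer extension, HpaI digest, capillary electrophoresis. Positive direction vs DMSO baseline.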

[8] = biological target: human Retinoic Acid Receptor beta (RARb), RARB (gene 5915) (UniProt P10826); assay: ATG_RARb_TRANS: Attagene TRANS-FACTORIAL HepG2 Assay for human Retinoic Acid Receptor beta (AID 2283004)
Sequence of human Retinoic Acid Receptor beta (RARb), RARB (gene 5915) (P10826 whole entry, looked up, the tested form may be a part): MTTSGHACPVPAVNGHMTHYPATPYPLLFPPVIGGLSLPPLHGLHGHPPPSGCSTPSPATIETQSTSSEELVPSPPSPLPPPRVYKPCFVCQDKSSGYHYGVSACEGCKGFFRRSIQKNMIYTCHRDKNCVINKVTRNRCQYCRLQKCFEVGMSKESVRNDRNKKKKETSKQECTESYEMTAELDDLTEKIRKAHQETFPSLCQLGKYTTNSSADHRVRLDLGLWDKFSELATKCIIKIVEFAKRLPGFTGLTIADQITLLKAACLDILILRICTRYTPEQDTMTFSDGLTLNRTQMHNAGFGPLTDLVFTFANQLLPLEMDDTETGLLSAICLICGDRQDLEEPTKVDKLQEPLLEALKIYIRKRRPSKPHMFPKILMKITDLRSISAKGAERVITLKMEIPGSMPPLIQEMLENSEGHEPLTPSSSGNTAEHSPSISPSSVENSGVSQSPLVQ
Method in brief: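 Induction of reporter mRNA from a chimeric RARb-Gal4 construct was measured by RT-PCR, FAM labelling, HpaI digestion and capillary electrophoresis. Measurements followed 24 h compound treatment of transiently transfected human HepG2 liver cells, with DMSO as baseline.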

[9] = biological target: Retinoic acid receptor alpha (Homo sapiens) (UniProt P10276); assay: ATG_RARa_TRANS: Attagene TRANS-FACTORIAL HepG2 Assay for human Retinoic Acid Receptor alpha (RARa) (AID 2283005)
Sequence of Retinoic acid receptor alpha (Homo sapiens) (P10276 whole entry, looked up, the tested form may be a part): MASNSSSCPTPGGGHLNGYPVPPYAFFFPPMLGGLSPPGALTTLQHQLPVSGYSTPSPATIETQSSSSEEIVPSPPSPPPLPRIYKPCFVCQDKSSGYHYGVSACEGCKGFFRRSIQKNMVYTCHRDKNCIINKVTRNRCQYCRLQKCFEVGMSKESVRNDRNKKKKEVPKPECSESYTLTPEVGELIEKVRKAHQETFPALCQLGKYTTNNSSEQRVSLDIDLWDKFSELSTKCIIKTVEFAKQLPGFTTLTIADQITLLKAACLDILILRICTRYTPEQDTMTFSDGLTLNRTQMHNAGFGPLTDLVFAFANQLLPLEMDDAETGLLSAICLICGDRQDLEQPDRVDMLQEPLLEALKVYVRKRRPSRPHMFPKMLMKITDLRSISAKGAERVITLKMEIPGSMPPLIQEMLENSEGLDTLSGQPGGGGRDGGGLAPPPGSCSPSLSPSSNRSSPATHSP
Method in brief: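 HepG2 transiently transfected with multiplex GAL4-UAS reporter units including a human RARa–GAL4 chimera; 24 h compound exposure. Reporter mRNA quantified by RT-PCR, 6-FAM labeling and capillary electrophoresis; gain of signal versus DMSO.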

[10] = biological target: human Retinoic Acid Receptor gamma (RARg), RARG (gene 5916) (UniProt P13631); assay: ATG_RARg_TRANS: Attagene TRANS-FACTORIAL HepG2 Assay for human Retinoic Acid Receptor gamma (RARg) (AID 2283009)
Sequence of human Retinoic Acid Receptor gamma (RARg), RARG (gene 5916) (P13631 whole entry, looked up, the tested form may be a part): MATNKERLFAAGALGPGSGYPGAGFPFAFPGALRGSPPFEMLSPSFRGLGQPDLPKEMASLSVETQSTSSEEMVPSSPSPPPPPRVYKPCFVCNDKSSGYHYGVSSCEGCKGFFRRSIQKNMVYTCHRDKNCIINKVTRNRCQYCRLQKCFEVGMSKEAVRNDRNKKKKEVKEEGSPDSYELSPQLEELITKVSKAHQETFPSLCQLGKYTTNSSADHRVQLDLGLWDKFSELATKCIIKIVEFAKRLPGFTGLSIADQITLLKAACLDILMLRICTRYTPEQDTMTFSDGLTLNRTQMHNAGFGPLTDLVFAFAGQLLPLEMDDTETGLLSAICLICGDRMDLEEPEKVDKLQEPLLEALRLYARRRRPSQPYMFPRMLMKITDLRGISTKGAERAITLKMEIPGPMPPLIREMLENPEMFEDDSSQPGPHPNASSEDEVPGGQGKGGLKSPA
Method in brief: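 Gain-of-signal relative to DMSO is reported from fluorescent capillary electrophoresis of RT-PCR reporter products. These came from HepG2 cells expressing transfected RARg-GAL4 chimeras with UAS reporters, harvested 24 h after dosing.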

CCOCCOC(C)=O
outcome [1]: inactive | outcome [2]: inactive | outcome [3]: inactive | outcome [4]: inactive | outcome [5]: inactive | outcome [6]: inactive

CCOP(=S)(OCC)SCSC(C)(C)C
outcome [1]: inactive | outcome [2]: inactive | outcome [3]: inactive | AC50 [4]: 29.3 µM (active) | outcome [5]: inactive | AC50 [6]: 3.49 µM (active) and 2.9 µM (active)

CC(c1ccc(O)cc1)(c1ccc(O)cc1)c1ccc(O)cc1
AC50 [1]: 31.4 µM (active) | outcome [2]: inactive | outcome [3]: inactive | AC50 [4]: 28 µM (active) | outcome [5]: inactive | AC50 [6]: 2.93 µM (active)

O=C(NC(=O)c1cc(F)c(F)cc1Cl)Nc1cc(F)ccc1N1CCC(C(=O)O)CC1
outcome [1]: inactive | outcome [7]: inactive | outcome [3]: inactive | outcome [4]: inactive | AC50 [5]: 0.954 µM (active) | outcome [6]: inactive

CCSC(=O)N(CC)C1CCCCC1
outcome [1]: inactive | outcome [3]: inactive | outcome [4]: inactive | outcome [5]: inactive | outcome [6]: inactive

c1cc2ccc3cccc4ccc(c1)c2c34
outcome [1]: inactive | outcome [2]: inactive | outcome [3]: inactive | outcome [8]: inactive | outcome [9]: inactive | outcome [4]: inactive | outcome [5]: inactive | outcome [6]: inactive | outcome [10]: inactive

O=C(N[C@H]1CN2CCC1CC2)c1cc2ccoc2cn1
outcome [1]: inactive | outcome [7]: inactive | outcome [3]: inactive | outcome [4]: inactive | outcome [6]: inactive

Clc1ccc(C(Cl)(Cl)Cl)cc1
outcome [1]: inactive | outcome [7]: inactive | outcome [3]: inactive | outcome [4]: inactive | outcome [5]: inactive | outcome [6]: inactive

C=CC(N)=O
outcome [1]: inactive | outcome [3]: inactive | outcome [8]: inactive | outcome [9]: inactive | outcome [4]: inactive | outcome [6]: inactive | outcome [10]: inactive

CC(C)(O)C(=O)Nc1ccc([N+](=O)[O-])c(C(F)(F)F)c1
outcome [1]: inactive | outcome [7]: inactive | outcome [3]: inactive | outcome [4]: inactive | AC50 [6]: 21.2 µM (active) | outcome [6]: inactive | outcome [10]: inactive
